What all share (assay): NCI-60 one-dose screen, 48 h (100 = growth as untreated, 0 = no growth, -100 = all killed)
Common to all, as to conditions: 10 µM unless noted

The subject of assay [1] is NCI-H23 lung.
Assay [2] has as its system NCI-H226 lung.
Assay [3] concerns HOP-62 NSCLC.
Assay [4] deals with NCI-H460 lung.
Assay [5] has as its system HOP-92 NSCLC.
Assay [6] deals with NCI-H522 lung.
In assay [7] the test system is A549/ATCC NSCLC.
Assay [8] has as its system 786-0 renal.
Assay [9] concerns COLO 205 colon.
Assay [10] relates to DU-145 prostate.
Assay [11] relates to K-562 leukemia.
Assay [12] concerns MALME-3M melanoma.
Assay [13] has as its system MDA-MB-231 breast.
Assay [14] has as its system RXF 393 renal.
Assay [15] concerns SF-268 CNS.
In assay [16] the test system is SF-295 CNS.
In assay [17] the test system is SF-539 CNS.
The subject of assay [18] is UACC-257 melanoma.
Assay [19] has as its system M14 melanoma.

Structures are written as SMILES. This is part of a sample that, as a whole, favours compounds with a hit. Of some 83,000 tested, about 20% had one in any assay.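 A percent growth of 40 corresponds to 60% growth inhibition; 0 means no net growth; -100 means all cells died. Active threshold: below 10.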 A number with no mark means an inactive call. Activity calls are given as the source filed them.

For `COc1ccc(-c2cn(-c3ccc(Cl)cc3)c(=S)[nH]2)cc1OC`, the growth is 89.6% in [1]; 63.2% in [2]; 38.4% in assay [3]; 37.9% in [4]; 81.8% in assay [5]; 49.4% in [6]. The growth was 72% in [7]; 1.85% (active) in [8]; 44.2% in [9]; 78.5% in assay [10]; 75.9% in [11]; 90.2% in [12]. Also, the growth is 53% in assay [13]; 11% in assay [14]; 96.1% in assay [15]; 68.6% in assay [16]; 85.6% in assay [17]; 65.8% in assay [18]. Besides, the growth in assay [19] was 4.41% (active).
On to `Cc1cc(C)nc(NS(=O)(=O)c2ccc(Nc3ccc4c5c(n(CCCN(C)C)c(=O)c4c3)-c3ccccc3C5=O)cc2)n1`, for which the growth in assay [1] is 83.9%; in assay [2] it was 83.3%; in assay [3] it was 70.1%; in assay [4], 28.9%; in assay [5], 90.1%; in [6] it was 73%. The growth in [7] is 52.3%; in assay [8] it was 80.5%; in assay [9], 70.4%; in [10], 69%; in assay [11] it was 74.7%; in assay [12], 102%. Moreover, the growth in [13] was 108%; in assay [14], 115%; in assay [15], 77.9%; in [16], 83.3%; in assay [17] it was 96.3%; in assay [18], 108%. In [19], the growth is 89.8%.
Take `c1cc(CNC23CC4CC(CC(C4)C2)C3)cc(C[N+](Cc2cccc(CNC34CC5CC(CC(C5)C3)C4)c2)(Cc2cccc(CNC34CC5CC(CC(C5)C3)C4)c2)Cc2cccc(CNC34CC5CC(CC(C5)C3)C4)c2)c1` (stereo not drawn): the growth in assay [1] is 42.1% [42 µM]; in [2], 33.5% [42 µM]; in assay [3], 33.1% [42 µM]; in assay [4], 3.83% [42 µM] (active); in assay [5] it was 32.8% [42 µM]; in assay [6] it was -56.4% [42 µM] (active). For the same molecule, the growth in assay [7] is 16.2% [42 µM]; in assay [8], 18.3% [42 µM]; in assay [9], -40.9% [42 µM] (active); in assay [10] it was -4.07% [42 µM] (active); in assay [11], 4.99% [42 µM] (active); in [12], 6.44% [42 µM] (active). For the same molecule, the growth in assay [13] was 16.7% [42 µM]; in assay [14] it was 4.56% [42 µM] (active); in assay [15] it was 26.9% [42 µM]; in [16] it was 54.4% [42 µM]; in [17], 16.9% [42 µM]; in [18] it was 41.5% [42 µM]. In assay [19], the growth is 24.3% [42 µM].
For `CN(C)C(CNc1oc(-c2cccc3ccccc23)nc1C#N)c1ccco1` (stereo not drawn), the growth in [1] is 97.1%; in assay [2] it was 101%; in assay [3] it was 94.9%; in assay [4], 101%; in assay [5] it was 94%; in assay [6], 86.9%. Further, the growth is 91.6% in assay [7]; 90.1% in assay [8]; 93.1% in assay [9]; 98.7% in assay [10]; 74.5% in [11]; 98% in assay [12]. Further, the growth was 107% in assay [13]; 99.3% in assay [14]; 91.4% in assay [15]; 90.1% in assay [16]; 102% in [17]; 98.5% in assay [18]. Further, the growth in assay [19] was 91.9%.
`COc1ccc(/C=C(/C(=O)N2CCN(Cc3ccccc3)CC2)c2cc(OC)c(OC)c(OC)c2)cc1O`: the growth in [1] was 81%; in [2], 81.7%; in [3], 74.2%; in [4] it was 58.4%; in [5], 44.3%; in assay [6], 44.8%. In addition, the growth in assay [7] was 68%; in assay [8], 87.6%; in [9] it was 110%; in [10], 82.3%; in [11] it was 23.1%; in [12], 65.8%. Further, the growth in assay [13] is 76.9%; in assay [14] it was 62.3%; in assay [15], 72.6%; in assay [16], 82.8%; in assay [17], 55.7%; in assay [18] it was 54.7%. Further, the growth in [19] is 38%.
In the case of `O=Cc1[nH]c(Sc2ccccc2)c2ccccc12`, the growth in assay [1] was 67.2%; in assay [2], 66.9%; in [3], 85.6%; in assay [4], 90.5%; in [5], 45.7%; in assay [6], 107%. In addition, the growth was 96.1% in [7]; 81.1% in assay [8]; 64.8% in [9]; 83% in [10]; 35.5% in [11]; 58.2% in assay [12]. The growth is 85.1% in assay [13]; 75.1% in [14]; 75% in [15]; 114% in assay [16]; 78.8% in [17]; 77.7% in assay [18]. For the same molecule, the growth in assay [19] is 81.3%.
With `Cc1nc(C)c(C)nc1C`, the growth in assay [1] was 102%; in [2], 104%; in [3], 100%; in assay [4], 109%; in assay [5], 103%; in [6] it was 84.6%. The growth is 86.6% in assay [7]; 96.9% in [8]; 119% in assay [9]; 108% in assay [10]; 93.1% in assay [11]; 102% in assay [12]. Further, the growth in [13] is 108%; in assay [14], 120%; in assay [15] it was 105%; in assay [16] it was 107%; in assay [17], 104%; in assay [18], 88.1%. Besides, in assay [19], the growth was 101%.

Source of the values: PubChem BioAssay (NCI).
